An excerpt weighted towards active compounds, which were near 12% of everything screened.
BAZ2B block = inhibitors of human BAZ2B bromodomain; Q9UIF8; AlphaScreen BAZ2B-H3K14Ac peptide displacement; Potency, µM (series often up to 114 µM), inactives show at the highest dose activity change, negative = inhibition, actives largely listed as inhibitors; 360,000 tested, 4.4% active; AID 504333; further: on the % scale 0 is the no-effect control and ±100 the full control effect; nearly all actives have a fitted effect of over 60% in size
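Complex of BAZ2B and biotin-H3K14Ac (50 nM apiece) forms over 30 min at RT, then faces library compounds up to 110 uM for another 30 min; AlphaScreen beads added, 20 min dark incubation, luminescence read.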
G9a inh = inhibitors of human histone lysine methyltransferase G9a | Q96KQ7 | G9a H3K9 monomethylation, AlphaScreen, 2 h | Potency, µM (series often up to 102 µM), for inactives: at the top dose activity, negative = inhibition, hits mostly inhibitors | 350,000 tested, 8.8% active | AID 504332; further: on the % scale 0 is the no-effect control and ±100 the full control effect; nearly all actives have a fitted effect of over 75% in size
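Using a bead-based AlphaScreen, monomethylated H3K9 product from 2 h room-temperature reactions (G9a 20 nM, peptide 500 nM, SAM 20 uM) was detected with 0.5 ug/mL rabbit anti-H3K9me1 antibody.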
L3MBTL1 block = inhibitors of human L3MBTL1; Q9Y468; Potency, µM (doses to about 57.1 µM), for the others: at the highest dose activity, negative = inhibition, actives largely listed as inhibitors; AlphaScreen L3MBTL1–H3K9me1 peptide binding; AID 485360; 230,000 tested, 0.66% active; further: on the % scale 0 is the no-effect control and ±100 the full control effect; nearly all actives have a fitted effect of over 60% in size
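Read-out is AlphaScreen signal from streptavidin donor and nickel chelate acceptor beads (10 ug/mL final each) bridging L3MBTL1 (50 nM) and biotinylated K9-monomethylated H3(1-15) peptide (75 nM), after 30 min compound exposure at room temperature.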
Sfp PPTase inh = Sfp phosphopantetheinyl transferase inhibition. Q9F4F7. Biochemical Sfp PPTase activity, qHTS. Potency, µM, for the others: largest response in the series, negative = inhibition, usual class: inhibitors. 310,000 tested, 3.5% active. AID 1490;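 further: the enzyme is Sfp with the accession as filed and its product quenches rhodamine fluorescence; 0% = enzyme reaction without inhibitor and -100% = no enzyme wells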
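With Hepes-Na pH 7.6 buffer containing 10 mM MgCl2, Sfp (15 nM) modified BHQ-2-YbbR (12.5 uM) using rhodamine-CoA (5 uM). Two reads 30 minutes apart at 525/598 nm yielded each well's rate.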
JMJD2A Tudor = inhibitors of human JMJD2A Tudor domain; AlphaScreen JMJD2A-Tudor / H3K4me3 peptide binding; Potency, µM (top dose mostly 114 µM), for the others: at the highest dose activity change, negative = inhibition, most hits filed as inhibitors; 390,000 tested, 4.4% active; AID 504339; further: on the % scale 0 is the no-effect control and ±100 the full control effect; nearly all actives have a fitted effect of over 50% in size
HP1b chromo inh = HP1-beta chromodomain-methylated histone interaction inhibition; AlphaScreen HP1-beta / biotin-H3K9me3 peptide binding; Potency, µM (doses to about 114 µM), for the others: at the highest dose activity change, negative = inhibition, most hits filed as inhibitors; 390,000 tested, 0.56% active; AID 540317; further: nearly all actives have a fitted effect of over 70% in size
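HP1-beta protein (50 nM final) preincubated 30 min at room temperature with biotinylated H3(1-18)K9me3 peptide (50 nM) in PBS pH 7.4, 0.01% Tween-20, then compound added for 30 min. AlphaScreen streptavidin donor/nickel chelate acceptor beads (10 ug/mL final), 30 min dark, luminescence read.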
* = called active by the depositor; ? = inconclusive; · = no result shown; [ ] = remark or other dose. The call rests on the fitted dose curve; in most records, active means well fitted curve in the direction sought with a large enough effect; inconclusive means small, poorly fitted or top-dose-only effect, or another doubt; inactive means no such curve, though single readings can be large; an effect the other way counts as inactive or inconclusive. Potency means the concentration at half of the fitted maximal effect.

SMILES	BAZ2B block	G9a inh	L3MBTL1 block	Sfp PPTase inh	JMJD2A Tudor	HP1b chromo inh
COc1ccc(-n2c(COc3cccc4ccccc34)nnc2SCC(=O)NCc2ccco2)cc1	-35%	-7%[12.7 µM]	·	0%	?	?
CC(=O)/C(=N\Nc1ccc(C)cc1)Sc1nncn1C	-5%	8.9µM*	2%	?	?	14%[57 µM]
Cc1ccc(-n2nc(-c3cccnc3)cc2C(=O)N2CCOCC2)c(C)c1	-33%	45µM*	·	-3%	-24%	1%
CC(=O)c1ccc(Nc2nc3ccccc3nc2-n2nc(C)cc2C)cc1	13%	14%[59 µM]	·	·	7%	49%
COc1ccc(-c2csc(=Nc3ccccc3)n2CCO)cc1	13µM*	40µM*	-26%	-7%	45µM*	?
COc1ccc(OC)c(/C=C(\C#N)c2nc(-c3ccc(F)cc3)cs2)c1	94%	98%[59 µM]	·	·	-67%	107%
O=[N+]([O-])c1ccc(-c2cc(-c3ccncc3)nc3ccc4ccccc4c23)cc1	?	45µM*	-9%	-4%	-22%	2%
COc1ccc(C(=S)Nc2ccc(N(C)C)cc2)cc1	?	?	·	0%	?	?
Cc1nnc(NC(=O)c2oc3c(ccc4ccccc43)c2C)s1	2%	6%[12.7 µM]	11%	11%	-18%[11.4 µM]	-11%
O=C(Nc1ccccc1C(=O)NCCN1CCOCC1)c1ccco1	-4%	50µM*	22%	15%	0%	19%
CC(C)(C)c1ccc(C(=O)NNc2ccc(F)cc2F)cc1	-37%	22µM*	6%	5%	89µM*	-2%
CC1=NN(C(N)=S)C(=O)C1N=Nc1ccccc1C(=O)O (stereo not drawn)	-14%	6%	-1%	10%	1%	46%
COc1ccc2nc(NC(=O)CSc3nccc(C)n3)sc2c1	-32%	34%[12.7 µM]	5%	0%	-21%	8%
N#CC(OC(=O)c1ccccc1)c1cccc([N+](=O)[O-])c1 (stereo not drawn)	·	·	·	·	?	-16%
S=C(Nc1ccccc1)Nc1ccc2cn[nH]c2c1	-17%	·	19%	1%	-16%	22%
Cc1ccc(C)c2[nH]c(=O)c(CN(CC3CCCO3)C(=S)NCc3ccco3)cc12 (stereo not drawn)	-31%	45µM*	·	-24%	-18%	19%
c1ccc2c(c1)nc(Nc1ccc(N3CCCCC3)cc1)c1nncn12	28µM*	16µM*	?	11%	45µM*	?
CC(=O)c1ccc(NC(=S)NC(=O)/C=C/c2ccco2)cc1	?	45µM*	?	-19%	?	-1%
S=c1nn[nH]c2ccccc12	·	·	·	·	11µM*	-13%
O=C(O)CCCN1C(=O)/C(=C\c2ccccc2OCc2ccccc2)SC1=S	50µM*	40µM*	·	1%	56µM*	?
C=CCNC(=O)c1onc(CSc2cccc(OC)c2)c1C(=O)NCC=C	6%	13%[59 µM]	·	16%	-2%	45%
CCn1c(/C=C/N(C(C)=O)c2ccccc2)[n+](CCCS(=O)(=O)[O-])c2cc(Cl)c(Cl)cc21	-13%	15%[12.7 µM]	0%	28%	-17%	29%
Cc1nnc(NC(=O)c2ccccc2-c2ccccc2C(=O)O)s1	-13%	·	-6%	-14%	-2%	3%
O=C(OCc1ccccc1)/C(=C/c1cccc([N+](=O)[O-])c1)NC(=O)c1ccco1	1%	-4%	·	1%	-21%	25%
Cc1ccc(C)c(NC(=O)Cn2c(=O)n(Cc3ccc4c(c3)OCO4)c(=O)c3ccccc32)c1	0%	-38%[59 µM]	·	·	-8%	46%
CCOCCN1CCN(C(=O)CN2CCCC2=O)CC1	89µM*	7.9µM*	5%	2%	?	8%
O=C(O)c1cc2ccccc2c(N=Nc2cccnc2)c1O	?	50µM*	·	8%	-32%	?
O=C(CN1CCN(c2ccccn2)CC1)N1CC(O)CO1 (stereo not drawn)	-7%	-6%[59 µM]	-2%	-2%	3%	51%
COC(=O)c1sc(=S)sc1C(=O)OC	-38%	28µM*	1%	-26%	?	?

High-throughput results deposited in PubChem by National Center for Advancing Translational Sciences (NCATS).
